Y pestis TopoI: blocks Yersinia pestis topoisomerase I activity | Y. pestis Topo-I cleavage product accumulation, plate reader | activity, % at 10 µM | 360,000 compounds, 0.064% hits | AID 504884; in the data active means activity above about 50%, passing the limit was not always enough; inconclusive means no clear call, values can overlap the other calls
TcdB inh: inhibitors of Clostridioides difficile toxin B glycohydrolase | P18177 | TcdB glycohydrolase enzymatic assay, plate reader | inhibition, % at 9.99 µM | 350,000 compounds, 0.24% hits | AID 652162; in the data active means inhibition above about 10%
Target sequence (P18177 whole entry, looked up): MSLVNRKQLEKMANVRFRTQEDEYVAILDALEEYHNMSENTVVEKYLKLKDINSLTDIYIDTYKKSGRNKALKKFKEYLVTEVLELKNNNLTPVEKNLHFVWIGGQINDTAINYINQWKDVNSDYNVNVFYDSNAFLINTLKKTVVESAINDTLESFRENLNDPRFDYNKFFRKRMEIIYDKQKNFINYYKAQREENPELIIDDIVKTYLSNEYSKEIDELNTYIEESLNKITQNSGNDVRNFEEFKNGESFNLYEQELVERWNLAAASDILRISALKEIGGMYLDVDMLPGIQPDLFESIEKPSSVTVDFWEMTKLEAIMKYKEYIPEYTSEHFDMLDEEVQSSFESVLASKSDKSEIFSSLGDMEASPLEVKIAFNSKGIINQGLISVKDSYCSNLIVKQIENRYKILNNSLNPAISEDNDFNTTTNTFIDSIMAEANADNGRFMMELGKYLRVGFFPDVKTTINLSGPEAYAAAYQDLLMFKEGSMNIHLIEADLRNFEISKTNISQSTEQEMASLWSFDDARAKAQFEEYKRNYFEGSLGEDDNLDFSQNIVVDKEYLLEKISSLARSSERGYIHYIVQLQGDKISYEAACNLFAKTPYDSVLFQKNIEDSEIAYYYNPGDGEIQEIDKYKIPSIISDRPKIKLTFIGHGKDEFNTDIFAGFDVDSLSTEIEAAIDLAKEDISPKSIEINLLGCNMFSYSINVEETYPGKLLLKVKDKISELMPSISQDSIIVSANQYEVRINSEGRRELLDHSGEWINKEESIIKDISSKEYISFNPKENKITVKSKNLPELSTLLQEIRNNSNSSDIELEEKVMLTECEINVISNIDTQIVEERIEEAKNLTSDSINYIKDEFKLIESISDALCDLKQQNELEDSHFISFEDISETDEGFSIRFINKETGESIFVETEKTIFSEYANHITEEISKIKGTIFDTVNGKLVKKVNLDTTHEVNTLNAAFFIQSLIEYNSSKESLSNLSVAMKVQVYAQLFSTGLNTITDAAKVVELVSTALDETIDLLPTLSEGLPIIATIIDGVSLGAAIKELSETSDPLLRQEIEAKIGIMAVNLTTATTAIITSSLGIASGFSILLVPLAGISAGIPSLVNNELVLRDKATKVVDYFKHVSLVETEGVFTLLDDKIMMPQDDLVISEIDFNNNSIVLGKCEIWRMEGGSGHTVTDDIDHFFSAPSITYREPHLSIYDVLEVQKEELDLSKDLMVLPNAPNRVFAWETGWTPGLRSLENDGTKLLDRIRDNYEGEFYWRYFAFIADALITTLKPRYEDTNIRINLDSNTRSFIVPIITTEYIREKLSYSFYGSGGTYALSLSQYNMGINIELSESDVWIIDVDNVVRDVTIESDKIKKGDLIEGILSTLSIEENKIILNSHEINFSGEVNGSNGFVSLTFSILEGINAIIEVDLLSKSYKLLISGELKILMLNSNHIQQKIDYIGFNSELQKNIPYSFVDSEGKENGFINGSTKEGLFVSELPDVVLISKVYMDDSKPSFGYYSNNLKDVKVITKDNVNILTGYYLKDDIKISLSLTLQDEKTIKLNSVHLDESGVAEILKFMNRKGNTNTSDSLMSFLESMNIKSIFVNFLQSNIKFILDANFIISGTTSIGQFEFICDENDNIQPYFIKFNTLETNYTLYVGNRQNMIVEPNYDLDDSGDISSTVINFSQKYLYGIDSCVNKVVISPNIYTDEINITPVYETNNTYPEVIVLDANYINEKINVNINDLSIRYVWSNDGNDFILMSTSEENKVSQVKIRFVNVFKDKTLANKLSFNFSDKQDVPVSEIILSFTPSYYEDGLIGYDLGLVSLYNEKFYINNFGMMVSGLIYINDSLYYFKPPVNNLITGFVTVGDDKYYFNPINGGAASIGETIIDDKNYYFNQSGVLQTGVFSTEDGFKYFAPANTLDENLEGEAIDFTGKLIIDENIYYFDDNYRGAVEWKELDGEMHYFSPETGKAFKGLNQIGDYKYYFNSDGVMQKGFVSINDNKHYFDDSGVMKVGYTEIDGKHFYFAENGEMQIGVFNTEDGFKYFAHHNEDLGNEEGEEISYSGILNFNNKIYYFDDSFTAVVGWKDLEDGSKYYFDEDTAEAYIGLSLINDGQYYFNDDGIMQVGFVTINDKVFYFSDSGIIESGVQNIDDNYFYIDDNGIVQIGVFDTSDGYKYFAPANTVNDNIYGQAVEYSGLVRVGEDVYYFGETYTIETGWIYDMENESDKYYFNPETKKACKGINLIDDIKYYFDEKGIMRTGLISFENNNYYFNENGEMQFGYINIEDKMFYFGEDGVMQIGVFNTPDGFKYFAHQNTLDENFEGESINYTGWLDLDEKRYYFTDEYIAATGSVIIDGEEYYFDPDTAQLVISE
FadD28 binding: blocks FadD28 binding to the bisubstrate probe | fluorescence polarization | inhibition, % at 12.5 µM | 360,000 compounds, 0.22% hits; in the data active means inhibition above about 8.5%, passing the limit was not always enough; inconclusive means no clear call, values can overlap the other calls
BioA inh: blocks M. tuberculosis BioA enzyme activity. purified M. tuberculosis BioA enzyme, plate reader. inhibition, % at 9.99 µM. 360,000 compounds, 0.096% hits; in the data active means inhibition above about 40%; inconclusive means no clear call, values can overlap the other calls
Hits are given with their value; n = inactive; u = inconclusive; x = no result given; ! = a repeat was not active. Shown are actives, neighbours in structure and some others; about 0.45% of the full set was active somewhere.

SMILES	Y pestis TopoI	TcdB inh	FadD28 binding	BioA inh
COc1cc(NS(=O)(=O)c2ccc(Nc3nc(-c4cccc([N+](=O)[O-])c4)cs3)cc2)nc(OC)n1	n	n	17	n
O=C1NC(=Nc2ccccc2Cl)S/C1=C\c1cc([N+](=O)[O-])ccc1O	n	n	30	n
Cc1cc(NC(=O)C(C)SCC(=O)N(C)CC(=O)Nc2ccccc2C(F)(F)F)no1 (configuration not stated)	n	n	n	n
CN(C)c1ccc2c(c1)[C@H]1C[C@H](CC(=O)NCc3ccc4c(c3)OCO4)O[C@@H](CO)[C@H]1O2	x	n	x	n
O=C(CCN1C(=O)/C(=C\c2ccco2)SC1=S)Nc1ccc(C(=O)O)c(O)c1	n	n	15.3	n
O=c1c2ccc(Cl)cc2[nH]c(=S)n1-c1cccnc1	n	10	n	x
C[C@H](CO)N1C[C@H](C)[C@@H](CN(C)C(=O)Nc2ccc(C(F)(F)F)cc2)Oc2ccc(NC(=O)C3CCCCC3)cc2C1=O	n	14!	n	n
O=c1[nH]c(/C=C\c2ccc(O)cc2)nc(O)c1[N+](=O)[O-]	n	16	n	n
C[C@@H]1CCCCO[C@@H](CN(C)Cc2ccc(C(=O)O)cc2)[C@@H](C)CN([C@H](C)CO)C(=O)c2cc(NC(=O)c3ccncc3)ccc2O1	x	n	x	n
COc1ccc(CC(=O)NNC(=S)NC(=O)c2cccnc2)cc1	n	15	n	n
c1ccc(-n2nnnc2SCc2ccccn2)cc1	n	x	n	n
CCOc1ccccc1CNC(c1ccccc1)c1ccccc1	52	n	n	n
CC(C)=CCOc1c2occc2cc2ccc(=O)oc12	n	13.5	n	n
Cc1noc(C)c1NC(=O)N(C)C[C@@H]1OCCCC[C@@H](C)Oc2ccc(NC(=O)c3ccncc3)cc2C(=O)N([C@H](C)CO)C[C@@H]1C	x	n	x	n
Cc1ccc(Nc2nc(=O)[nH]nc2C)cc1	n	x	n	n
Cc1ccc(NC(=O)CN2C(=O)N/C(=C/c3cc(C)n(-c4cccc(C(=O)O)c4)c3C)C2=O)cc1	n	n	49	x
CCN1CCN(c2oc(-c3ccccc3C)nc2S(=O)(=O)c2ccccc2)CC1	n	10	n	x
CCC(=NC(C)c1ccccc1)c1c(O)[nH]c(=O)[nH]c1=O (configuration not stated)	n	n	n	n
CCN(CC)S(=O)(=O)c1cc(C(=O)Nc2cccnc2Cl)ccc1Cl	u	11	n	x
O=C(CCC(=O)N1CCSc2ccccc21)Nc1cccc(F)c1	n	10	n	n
Cc1nc(N)sc1C(=O)N/N=C/c1c[nH]c2ccccc12	n	x	9.9	n
O=C(O)COn1c(-c2ccc(Cl)cc2)nc2ccc(Cl)cc21	n	10	n	x
O=C(Cc1ccccn1)NCC[C@@H]1CC[C@@H](NC(=O)CN2CCOCC2)[C@H](CO)O1	x	n	x	n
CC(=O)Nc1ccc(S(=O)(=O)/N=C2/NC(=O)/C(=C\c3ccco3)S2)cc1	n	n	n	x
O=C(O)c1ccc(-c2nnc(-c3ccc([N+](=O)[O-])cc3)o2)cc1	n	n	n	n
SMILES	Y pestis TopoI	TcdB inh	FadD28 binding	BioA inh
CN(CCC#N)C(=O)COC(=O)C1c2ccccc2Oc2ccccc21	n	n	n	n
Cc1nc2[nH]c(=S)[nH]c2c(=O)[nH]1	n	29	n	n
O=C(c1ccc(Br)c([N+](=O)[O-])c1)N1CCN(Cc2ccccc2)CC1	n	n	n	n
CC(C(=O)O)N1C(=O)/C(=C/C=C/c2ccco2)SC1=S (configuration not stated)	n	x	36	n
C=CCc1ccc(O)c(-c2ccc(O)c(CC=C)c2)c1	n	11	n	n
CN1C(=O)c2cc(NC(=O)c3cccs3)ccc2OC[C@H]2O[C@@H](CC(=O)NCC3CC3)CC[C@H]21	x	x	x	n
COc1ccc(/C=C2/NC(=O)N(CC(=O)Nc3cccc(C)c3)C2=O)cc1O	n	n	18	n
CCC(=O)N1CC2(C1)CN(C(=O)Cc1ccccc1)[C@H](CO)c1c2c2ccc(OC)cc2n1C	x	n	x	x
COc1ccc(-c2nc3c(c(=O)[nH]c(=O)n3Cc3ccccc3)n2C)cc1	n	x	n	x
CCCOc1ccc(C(=O)Nc2ccc(S(=O)(=O)N3C[C@@H]4C[C@@H](C3)c3cccc(=O)n3C4)cc2)cc1	67	n	n	n
N#C[C@@H]1[C@H](c2ccccc2)[C@H](CO)N1C(=O)Nc1cccc(F)c1	x	n	x	n
CCCCn1c(-c2ccccc2C)nc2cc3[nH]c(=O)c(C(C)C)nc3cc21	n	11	n	n
Cc1ccc2c(c1Cl)NC(C(=O)O)C1CC(Sc3ccccc3[N+](=O)[O-])C(Cl)C21 (configuration not stated)	n	x	n	x
O=C(Nc1ccc(O)cc1)/C(=C/c1ccco1)NC(=O)c1ccccc1	n	18	n	x
Cc1ccc(CNC(=O)c2ccc3c(=O)n(CC4CCCO4)c(=S)[nH]c3c2)cc1 (configuration not stated)	n	x	n	n
Cc1ccc(-c2ccc3c(c2)O[C@H](CN(C)Cc2ccc(C(=O)O)cc2)[C@H](C)CN([C@@H](C)CO)S3(=O)=O)cc1	x	n	x	n
CCC(=NCCC(c1ccccc1)c1ccccc1)c1c(O)[nH]c(=O)[nH]c1=O	66.1	x	n	n
O=C(Nc1ccc(N2CCCC2)c(Cl)c1)c1ccc2c(c1)OCCO2	n	x	n	n
Clc1cccc(-c2ccc3ncnc(NCc4cccs4)c3c2)c1	n	11	n	n
C[C@@H]1CN([C@H](C)CO)C(=O)c2cc(NC(=O)CCN3CCOCC3)ccc2O[C@H]1CN(C)S(=O)(=O)c1ccc(Cl)cc1	x	n	x	n
O=C(Nc1ccc(N2CCOCC2)c(Cl)c1)c1ccc(Cl)cc1	n	22	n	n
O=C(O)c1ccccc1NC(=O)N1C[C@H]2C[C@@H](C1)c1cccc(=O)n1C2	n	15	n	n
COc1ccccc1S(=O)(=O)N1C[C@@H](O)COC[C@@H]2O[C@H](CC(=O)O)CC[C@H]21	x	n	x	n
O=S(=O)(Nc1ccc2cn[nH]c2c1)c1ccc(C(F)(F)F)cc1	n	n	n	n
O=S(=O)(O)c1cccc2cccc(Nc3ccccc3)c12	n	n	81	n
SMILES	Y pestis TopoI	TcdB inh	FadD28 binding	BioA inh
COc1cc(NC(=O)CSc2nc3[nH]ncc3c(=O)n2-c2ccc(Cl)cc2)cc(OC)c1	n	n	n	n
CC(C)NC(=O)Nc1ccc2c(c1)C(=O)N([C@H](C)CO)C[C@H](C)[C@@H](CN(C)Cc1ccncc1)OCCCC[C@@H](C)O2	x	n	x	n
CCCNC(=O)N(C)C[C@H]1Oc2ncc(C#CC3CCCCC3)cc2C(=O)N([C@H](C)CO)C[C@@H]1C	x	n	x	n
O=C(Cn1c(=O)oc2ccccc21)Nc1cccc(Cl)c1	n	n	10.6	n
O=c1onc(-c2ccccc2)n1Cc1ccc([N+](=O)[O-])cc1	n	10	n	n
N#CC1=C(N)Oc2ccc3ccc(O)cc3c2C1c1ccsc1 (configuration not stated)	n	n	15	x
O=C(NNC(=S)NC(=O)c1cccnc1)c1ccccc1	n	x	n	n
Nc1c(S(=O)(=O)O)cc(NC(=O)c2ccccc2)c2c1C(=O)c1ccccc1C2=O	n	n	26.1	n
O=C(O)c1cc(S(=O)(=O)Nc2ccc3cn[nH]c3c2)ccc1Cl	n	10.3	n	n
COc1cc(C2c3cc4c(cc3OC(N3CCCCC3)C2C)OCO4)cc(OC)c1O (configuration not stated)	n	n	n	x
CCOC(=O)N1CCN(S(=O)(=O)c2ccc(C(=O)NNc3nc4ccc(Cl)cc4s3)cc2)CC1	n	x	12	n
